# Marburg entry inh = Marburg virus entry inhibition; Marburg virus pseudotyped entry inhibition, cell reporter; Potency, µM (doses to about 37.8 µM), inactives show at the top dose activity change, negative = inhibition, most hits filed as inhibitors; 1.8% of 300,000 active; AID 540276; calls by dose curve; tested in HEK293 cells; further: potency means the concentration at half of the fitted maximal effect; on the % scale 0 is the no-effect control and ±100 the full control effect
# Shiga toxin inh = blocks Shiga toxin action in Vero cells; AID 2315; 9.2% of 290,000 active; Vero cells, Shiga toxin protein synthesis inhibition reporter; inhibition, % at 38.7 µM; in the data active means inhibition mostly above about 28%, no sharp cut-off; inactive means mostly below about 43%; further: 0% is about no effect
# VACV mCherry inh = vaccinia inhibition (mCherry reporter). Potency, µM (top dose mostly 36.5 µM), for the others: at the top dose activity change, negative = inhibition, most hits filed as inhibitors. Vaccinia virus mCherry reporter infection, fluorescence. 0.63% of 310,000 active. AID 720579; calls by dose curve; tested in A549 cells; further: potency means the concentration at half of the fitted maximal effect; on the % scale 0 is the no-effect control and ±100 the full control effect; nearly all actives have a fitted effect of over 35% in size
# Vaccinia Venus = inhibitors of vaccinia virus (Venus reporter); 0.46% of 330,000 active; Potency, µM (highest dose often 36.5 µM), for inactives: at the highest dose activity change, negative = inhibition, usual class: inhibitors; Vaccinia virus Venus reporter expression, fluorescence; calls by dose curve; tested in A549 cells; further: potency means the concentration at half of the fitted maximal effect; on the % scale 0 is the no-effect control and ±100 the full control effect; nearly all actives have a fitted effect of over 30% in size
# Lassa entry inh = blocks Lassa virus binding to or entry into cells. Lassa virus pseudotype entry inhibition, cell reporter. Potency, µM (top dose mostly 37.9 µM), for inactives: at the top dose activity change, negative = inhibition, actives largely listed as inhibitors. 1.2% of 300,000 active. AID 540256; calls by dose curve; tested in HEK293 cells; further: potency means the concentration at half of the fitted maximal effect; on the % scale 0 is the no-effect control and ±100 the full control effect; nearly all actives have a fitted effect of over 50% in size
# CHX counter = counter-screen hit for Shiga toxin inhibitors, cycloheximide; max response, %; cell reporter, cycloheximide protein synthesis inhibition counterscreen; 12% of 300,000 active; in the data active means max response mostly above about 13%, no sharp cut-off; inactive means mostly below about 14%; further: read at 38.3 µM for the half of the compounds with a filed dose; 0% is about no effect
# * hit, by the source's call; i = inactive; ? = inconclusive; · = no result shown; + = active, no number; [ ] = another dose, or the depositor's remark. Shown is part of a subset that was picked to be rich in hits.
SMILES,Marburg entry inh,Shiga toxin inh,VACV mCherry inh,Vaccinia Venus,Lassa entry inh,CHX counter
Cc1ccccc1/C=C/c1nc2ccccc2c(=O)n1Cc1ccccc1,0.6%,7.8,-10.7%,-6.7%,5.1%,-2.6
COc1ccc(NC(=O)Cn2nnc(-c3ccccc3NC(=O)c3ccco3)n2)cc1,11.2µM*,-9.1,·,?,?,-3.7
CCN1C(=O)[C@H]2[C@@H](c3ccc(-c4cccc(Cl)c4)c(OC)c3)N[C@@](C)(C(=O)OC)[C@H]2C1=O,·,·,-15.5%,-34.3%,·,·
CN(C)/C=N/c1sc2c(c1C#N)CCCC2,?,116.4*,7.1%,-8.1%,?,34.9*
Oc1c(C(c2ccccc2)N2CCC3(CC2)OCCO3)sc2nc(-c3ccco3)nn12 (stereo not drawn),·,·,-10.8%,-5.8%,1.0%[46.1 µM],·
CCc1ccc(Oc2nc3c(C)cccn3c(=O)c2/C=C(\C#N)c2nc3ccccc3[nH]2)cc1,-11.3%[46.1 µM],·,-9.4%,2.5%,1.3%[46.1 µM],·
COc1cc2c(NC3CCN(C)CC3)nc(N3CCCN(C)CC3)nc2cc1OCCCN1CCOCC1,·,·,?,8.91µM*,·,·
CCCCC(=O)Nc1ccc2nc(SCC(=O)N3CCCC3)sc2c1,?,·,-5.7%,-9.0%,6.6%[46.1 µM],·
COC(=O)c1cccc(NC(=O)C2COc3ccccc3O2)c1 (stereo not drawn),2.5%,66.0*,-16.9%,-11.9%,-3.8%,32.9*
CCOC(=O)N/N=C\C=C\c1ccco1,20.5%[46.1 µM],-6.6,i,-4.3%,?,-0.4
O=C(NCCc1ccc(F)cc1)c1ccc([N+](=O)[O-])cc1,8.9%,66.8*,-20.1%,-14.5%,-18.1%,33.8*
Cc1cc(-c2ccnc(-n3ncc(C(=O)NCC4CCCO4)c3C3CC3)n2)c(C)s1 (stereo not drawn),·,·,-18.0%,2.5%,·,·
CCN(CC)c1ccc(/C=C(\C#N)c2ccccn2)cc1,?,26.2,i,-9.9%,5.8µM*,35.5*
O=C(NC1CCCc2ccccc21)c1ccccc1Br (stereo not drawn),1.4%,-13.3,-12.4%,-2.6%,26.2%,-2.5
Nc1ncnc(N)c1N=Nc1ccccc1,5.01µM*,-9.7,?,?,?,0.2
CC(C)CC(=O)Nc1ccc(-c2cn3ccsc3n2)cc1,-12.0%,32.6*,·,?,2.9%,18.5*
O=C(NCC(=O)N1CCCC1)c1ccc(Br)o1,?,13.3,-12.2%,-1.3%,6.5%,5.7
C=CCn1c(NCCc2ccccc2)nc2c1c(=O)n(C)c(=O)n2C,?,13.0,?,?,?,7.7
O=C(O)CCCC(=O)Nc1ccccc1SCCS(=O)(=O)c1ccc(Cl)cc1,-13.0%,1.2,20µM*,?,?,-3.3
CN1CCN(c2ccc(CNC(=O)c3ccc(-c4ccc(F)c(F)c4)c4ccoc34)cc2)CC1,·,·,6.5%,-13.6%,·,·
COC(=O)[C@H](Cc1ccccc1)NC(=O)N(C)Cc1ccccc1,1.0%[46.1 µM],26.7,i,-16.6%,0.6%,17.9*
O=C(c1ccc2c(c1)OCO2)N(Cc1cccs1)C1(C(=O)NC2CCCCC2)CCCCC1,8.91µM*,-2.3,15.8µM*,?,?,0.6
CCN(CC(=O)Nc1ccc2c(c1)OCCO2)C(=O)c1ccc(S(=O)(=O)N(C)C)cc1,3.3%,·,-14.3%,-13.0%,?,·
COc1cccc(Nc2nnc(SCN3C(=O)c4ccccc4C3=O)s2)c1,2.7%,2.7,-12.3%,-2.4%,?,5.8
O=C(Cn1ncc2c3ccccc3n(Cc3cccc(Cl)c3)c2c1=O)NCCCN1CCCCC1,8.4%[46.1 µM],·,-7.0%,2.8%,25.9%[46.1 µM],·
SMILES,Marburg entry inh,Shiga toxin inh,VACV mCherry inh,Vaccinia Venus,Lassa entry inh,CHX counter
CCN1C(=O)CC(C(=O)OC)=C1C,·,-6.0,i,-2.8%,·,-3.2
COc1cc(/C=N/NC(=O)c2cccc(N3CCCC3=O)c2)ccc1O,0.8%,46.1,i,-11.0%,?,24.1*
O=C(Nc1cccc(NC(=O)c2ccccc2Cl)c1)c1cccc(Br)c1,·,·,-12.5%[7.34 µM],-16.4%[7.34 µM],-29.3%[46.1 µM],·
Cc1cc(NC(=O)CSc2nc3c(cc2C#N)CCCC3)no1,?,48.9*,-15.2%,-4.5%,?,38.5*
COc1ccc(Nc2nc(N)nc(CSc3nc(C)cc(C)n3)n2)cc1,?,48.6*,-28.5%,-27.5%,?,17.9*
CCN(CC)CCN1C(=O)C(=O)/C(=C(/O)c2ccc(OCC(C)C)cc2)C1c1ccncc1 (stereo not drawn),-1.9%,17.5,·,·,·,7.0
COc1ccc(OCCNC(=O)c2ccccc2Cl)cc1,·,28.1,·,·,·,10.6
COc1cc(/C=C/C(=O)N2CCC=CC2=O)cc(OC)c1OC,·,·,-19.0%,?,·,·
Cc1ccc(Cn2cccc(NC(=O)NCc3ccccc3)c2=O)cc1,1.9%,8.7,i,-11.5%,0.0%,-0.6
COc1ccccc1C(=O)O/N=C(\N)c1ccc(Cl)cc1,-9.8%,90.4*,·,·,-6.2%,52.4*
COc1cccc2cc(C(=O)NCc3ccco3)c(=Nc3ccc(C(=O)O)cc3)oc12,7.7%,195.6*,7.94µM*,10µM*,4.2%,76.0*
COc1ccccc1/C=C/C(=O)c1ccccc1,·,68.6*,i,-10.5%,·,54.6*
Cc1cc(C)n(-c2nc3ccccc3c(=O)n2OCC(=O)OCc2ccccc2)n1,?,35.9,·,?,?,14.6*
CCN(CC)c1ccc(C=NN2CCCCCC2)cc1,?,·,?,1.2%,?,·
O=C(Nc1ccc2[nH]ccc2c1)c1ccccc1,6.31µM*,31.6,-0.7%[7.34 µM],-0.4%[7.34 µM],2.82µM*,26.6*
O=C(Nc1ccc2ccccc2n1)c1ccc(Cl)cc1,?,67.3*,-1.5%,-23.0%,?,49.7*
Nc1nn(-c2ccccc2)c(N)c1N=Nc1ccccc1F,?,+,?,?,?,49.8*
COc1ccc(C(=O)NCCN2CCCC2)cc1OC,17.3%,-10.4,·,·,15.8%,-2.6
O=c1nccc(N/N=C/c2cccc(O)c2)[nH]1,?,2.3,i,-11.9%,-20.2%,26.3*
N#CC(C#N)=C1CCCc2sccc21,12.3%,·,-8.8%,-12.5%,4.6%,·
COc1cc(/C=C(\C#N)C(=O)NC(C)C)cc(Cl)c1O,?,-4.6,-5.6%,-3.2%,-21.6%,-2.2
CN(C1CCCCC1)S(=O)(=O)c1ccc(NC(=O)c2ccc(Br)o2)cc1,-13.0%,-1.4,·,?,11.2µM*,6.7
Cc1ccccc1CNC(=O)CCSCc1cnn(-c2ccccc2)c1-n1cccc1,-15.7%[46.1 µM],·,-4.7%,-14.4%,-11.8%[46.1 µM],·
O=C(c1ccc(Cl)cc1)C1CCCN(Cc2cccn2-c2ccccn2)C1 (stereo not drawn),3.98µM*,-2.8,-7.3%,-13.4%,?,-2.7
COc1ccc(NC(=O)NC2CCCCCCC2)cc1OC,·,47.7,·,·,·,39.2*
SMILES,Marburg entry inh,Shiga toxin inh,VACV mCherry inh,Vaccinia Venus,Lassa entry inh,CHX counter
Cc1ccc(NC(=O)NC2CCCCC2)cc1Cl,-3.2%,59.5*,·,·,?,34.2*
CN(c1cccc(NC(=O)c2ccc(Cl)c(S(=O)(=O)Nc3ccccc3)c2)c1)S(C)(=O)=O,3.66µM*,4.6,-24.3%,?,-24.2%,4.7
c1ccc(N=P(c2nc3ccccc3o2)(N2CCOCC2)N2CCOCC2)cc1,-1.9%,33.2*,-8.6%,-18.4%,-11.4%,23.3*
COCCNC(=O)c1ccc2c(=O)n(Cc3ccco3)c(SCC(=O)NC3CCCCC3)nc2c1,21.4%,-15.2,·,·,3.6%,-1.5
CSc1nc(C(=O)NCc2nc(-c3cccc(NC(=O)c4ccc(C)s4)c3)oc2C)cs1,·,·,-4.3%,14.3%,·,·
O=C(Nc1cccc(C(F)(F)F)c1)Nc1ccc(N2CCCC2)c(S(=O)(=O)Nc2ccccc2Cl)c1,2.51µM*,8.9,11.2µM*,11.2µM*,3.98µM*,0.9
COC(=O)C1=C(C)N(Cc2ccccc2)C(=NCc2ccc(OC)cc2)NC1c1cccc(F)c1 (stereo not drawn),-1.3%[14.2 µM],·,·,·,·,·

# Screening data (PubChem)
